In all, about 16,000 compounds went through this assay and about 4,000 (25%) were called active. Inconclusive results (about 26%) are left out. Calls come from the whole dose curve; as a rule, active = well fitted curve in the direction sought with a large enough effect; inconclusive = small, poorly fitted or top-dose-only effect, or effect the other way; inactive = no such curve, though single readings can be large or run the other way. Not all results are given here.
Target: Cytochrome P450 2C9 (Homo sapiens) (UniProt P11712)
Sequence (P11712 whole entry, looked up): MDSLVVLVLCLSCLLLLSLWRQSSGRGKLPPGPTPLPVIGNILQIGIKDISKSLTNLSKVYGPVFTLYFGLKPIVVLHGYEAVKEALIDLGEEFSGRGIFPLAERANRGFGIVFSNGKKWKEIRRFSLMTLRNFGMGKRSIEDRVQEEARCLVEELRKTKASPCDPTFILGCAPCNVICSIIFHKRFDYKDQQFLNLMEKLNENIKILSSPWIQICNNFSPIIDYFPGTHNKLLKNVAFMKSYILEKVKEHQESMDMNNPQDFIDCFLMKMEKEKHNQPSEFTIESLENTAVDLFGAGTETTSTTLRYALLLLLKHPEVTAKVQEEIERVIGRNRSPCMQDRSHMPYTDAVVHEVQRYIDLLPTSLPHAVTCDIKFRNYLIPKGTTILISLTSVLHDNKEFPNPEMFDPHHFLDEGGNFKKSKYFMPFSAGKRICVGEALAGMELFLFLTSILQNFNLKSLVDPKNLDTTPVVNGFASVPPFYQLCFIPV
Assay: Cytochrome panel assay with activity outcomes
Conditions: recombinant CYP, pro-luciferin dealkylation, luminescence, p450-cyp2c9; series mostly up to 57.1 µM; activity, negative = inhibition: at the top concentration
% is set by controls: 0 for no effect and ±100 for the full control effect.

| SMILES | activity, negative = inhibition | AC50 |
| --- | --- | --- |
| O=C1C=C(Nc2nc(C(=O)O)cc(=O)[nH]2)c2ccccc2C1=O | 8.04% [at 11.4 µM] (inactive) |  |
| CCn1c(C)c(/C=N/Nc2nc3ccccc3s2)c2ccccc21 | 5.03% (inactive) |  |
| O=C(c1cnc(N2CCN(c3ncccn3)CC2)c2ccccc12)N1CCN(c2ccccn2)CC1 |  | 3.55 µM (active) |
| CC(C)C[C@H](NC(=O)[C@@H]1O[C@H]1C(=O)O)C(=O)NCCCCN=C(N)N | 21.6% (inactive) |  |
| CC(Sc1nnc(Cc2cccs2)n1C1CCCCC1)C(N)=O (stereo unspecified) | -26.6% (inactive) |  |
| NS(=O)(=O)Cc1noc2ccccc12 | 8.47% (inactive) |  |
| O=C1N(c2ccccc2)c2ccccc2C1(Cc1ccncc1)Cc1ccncc1 |  | 7.94 µM (active) |
| COCC(=O)O[C@]1(CCN(C)CCCc2nc3ccccc3[nH]2)CCc2cc(F)ccc2[C@@H]1C(C)C | 13.1% (inactive) |  |
| O=S(=O)(O)c1ccc(N=Nc2ccccc2)cc1 | -1.61% [at 11.4 µM] (inactive) |  |
| COC(=O)[C@@]1(Cc2ccc(F)cc2)[C@H]2c3cc(C(=O)N4CCCC4)n(Cc4ccc(S(C)(=O)=O)cc4)c3C[C@H]2CN1C(=O)c1ccccc1 |  | 25.1 µM (active) |
| CC(CP(=O)(O)O)NC(=O)Cc1ccccc1 (stereo unspecified) | -17.6% (inactive) |  |
| Fc1ccc(COc2ccc(Br)cc2CNCc2ccncc2)cc1 |  | 3.98 µM (active) |
| CC(=O)N1CCC2(CCCN(Cc3ccccc3)C2)CC1 | -9.6% (inactive) |  |
| Cc1onc(-c2c(Cl)cccc2Cl)c1C(=O)Nc1ccc2c(c1)OCO2 |  | 1.41 µM (active) |
| Cc1ccccc1-c1nc(N2CCNCC2)c2ccccc2n1 | 0.671% [at 2.29 µM] (inactive) |  |
| CC(=O)NCCNc1ncnc2ccc(-c3ccccc3C)cc12 | -0.544% [at 2.29 µM] (inactive) |  |
| CN(C)S(=O)(=O)Oc1ccc(Cl)cc1C(=O)Nc1cccc(C(F)(F)F)c1 |  | 7.94 µM (active) |
| O=C(O)C[C@@H]1CCCc2ccccc2[C@H]1O | 11.1% (inactive) |  |
| COCCn1nc2cc(C(=O)NCc3cc(C(F)(F)F)cc(C(F)(F)F)c3)ccc2c1OC | -29.5% (inactive) |  |
| CC(=O)N1CCC2(CC1)CN(Cc1ccccc1)C2 | 17.2% (inactive) |  |
| CC(C)CN(C)c1nc(N)c(C(=O)N=C(N)N)nc1Cl | 19.3% (inactive) |  |
| O=C(O)[C@H](CCc1ccccn1)c1ccccc1 | -5.61% [at 11.4 µM] (inactive) |  |
| NC(N)=NC(N)=Nc1ccccc1 | -22.3% (inactive) |  |

| SMILES | activity, negative = inhibition | AC50 |
| --- | --- | --- |
| COc1ccccc1CN1CC2(CCN(S(C)(=O)=O)CC2)C1 | 17.2% (inactive) |  |
| CC(C)CN=C(N)N=C(N)N | -6.17% [at 11.4 µM] (inactive) |  |
| O=C(Nc1ccc2c(c1)OCCO2)c1cc2sccc2n1Cc1ccc(F)cc1 |  | 3.55 µM (active) |
| COc1ccccc1-c1nc(NCc2ccccc2)c2ccccc2n1 | 16.9% [at 2.29 µM] (inactive) |  |
| Clc1ccccc1NN(Cc1ccncc1)c1ccccc1Cl |  | 1.58 µM (active) |
| O=C1CCCCCC1C1(O)C(=O)Nc2ccc(Br)cc21 (stereo unspecified) | -11.1% (inactive) |  |
| O=C(Nc1ccc(-n2nncc2-c2ccco2)cc1)c1cc2ccccc2oc1=O |  | 2.24 µM (active) |
| Cc1nc(-c2cccc(NC(=O)c3cc4cc(Br)ccc4oc3=O)c2)cs1 | -14.4% (inactive) |  |
| Cn1cccc1C(=O)N1CCC2(CCCN(c3ccc(-c4ccccc4)cc3)C2)CC1 |  | 15.8 µM (active) |
| CN1CCC2(CC1)C1CN(C)CC=C1C(C#N)=C(N)C2(C#N)C#N (stereo unspecified) | -21.5% (inactive) |  |
| COC(=O)C/C=C\[C@@H](C)[C@@H](/C=N\O[C@@H]1O[C@H](COC(C)=O)[C@H](OC(C)=O)[C@H](OC(C)=O)[C@H]1OC(C)=O)OC | -21% [at 11.4 µM] (inactive) |  |
| CCN1CCc2c(sc(N)c2C(N)=O)C1 | -3.22% (inactive) |  |
| CSc1nc(N)c2ncn([C@H]3O[C@H](COP(=O)(O)OP(=O)(O)O)[C@@H](O)[C@@H]3O)c2n1 | -4.22% (inactive) |  |
| O=[N+]([O-])/C=C\c1cc2ccccc2[nH]1 | 11.3% [at 11.4 µM] (inactive) |  |
| O=C1c2cccc3c(Nc4ccccc4Cl)c([N+](=O)[O-])cc(c23)C(=O)N1CCO |  | 2.82 µM (active) |
| COc1ccccc1CN1CCC2(CC1)CCN(C(=O)c1c(C)noc1C)CC2 | -3.96% (inactive) |  |
| Clc1ccc(N2CCCCCC2)nn1 |  | inactive |
| COc1ccccc1NC(=O)CCN1C(=O)C2CC=C(Cl)CC2C1=O (stereo unspecified) | 19.4% (inactive) |  |
| CCn1c2ccccc2c2nnc(NCCCO)nc21 | 5.48% [at 11.4 µM] (inactive) |  |
| Cc1cc2nc3c(=O)[nH]c(=O)nc-3n(CC(O)C(O)C(O)CO)c2cc1C (stereo unspecified) | -17.3% [at 25.6 µM] (inactive) |  |
| O=C(Cc1ccc(Cl)cc1)Nc1cccc(-c2nnc(-c3ccco3)o2)c1 |  | 0.178 µM (active) |
| COC(=O)N1CCC2(CCN(Cc3ccccc3OC)CC2)CC1 | 11.3% (inactive) |  |
| Cc1ccc(NC(=O)N(Cc2ccco2)C(C)c2ccco2)cc1C (stereo unspecified) |  | 12.6 µM (active) |

Reference: PubChem BioAssay AID1851 (National Center for Advancing Translational Sciences (NCATS), 2009)
